Pf growth 48h = Primary qHTS for delayed death inhibitors of the malarial parasite plastid, 48 hour incubation; P. falciparum luciferase growth in erythrocytes, 48 h; Potency, µM (doses to about 28.7 µM), for the others: top-dose activity change, negative = inhibition, most hits filed as inhibitors; hit rate 5.9% among 310,000; AID 504832, 2011; also: potency is read from the fitted curve at half-maximal effect; % is scaled to controls: 0 for no effect and ±100 for the full control effect
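Growth was read as firefly luciferase luminescence after a 48 h, 37 C, 5% CO2 exposure of compounds to reporter-bearing P. falciparum cultures (0.1% parasitemia, 2% hematocrit final) in Albumax-supplemented RPMI 1640.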
Pf growth 96h = Primary qHTS for delayed death inhibitors of the malarial parasite plastid, 96 hour incubation; P. falciparum luciferase reporter growth, 96 h; hit rate 6.9% among 320,000; Potency, µM (series often up to 28.7 µM), inactives show at the top dose activity change, negative = inhibition, hits mostly inhibitors; also: potency is read from the fitted curve at half-maximal effect; % is scaled to controls: 0 for no effect and ±100 for the full control effect
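Infected RBCs, 2% Hct / 0.05% parasitemia final; luciferase-reporter P. falciparum; cpd 96 h, 37 C, 5% CO2; luciferase detection reagent; luminescence.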
Shiga inhibitor = A qHTS for Small Molecule Inhibitors of Shiga Toxin. Vero cells, Shiga toxin protein synthesis inhibition reporter. inhibition, % at 38.7 µM. hit rate 9.2% among 290,000. AID 2315, 2010; in the data active = inhibition mostly above about 28%, no sharp cut-off; inactive = mostly below about 43%; also: 0% is about no effect
Lassa entry inh = qHTS for Inhibitors of binding or entry into cells for Lassa Virus; Lassa virus pseudotype entry inhibition, cell reporter; Potency, µM (titrated, usually from 37.9 µM), without a hit: top-dose activity change, negative = inhibition, most hits filed as inhibitors; hit rate 1.2% among 300,000; AID 540256, 2011; calls by dose curve; tested in HEK293 cells; also: potency is read from the fitted curve at half-maximal effect; % is scaled to controls: 0 for no effect and ±100 for the full control effect; nearly all actives have a fitted effect of over 50% in size
MARV entry inh = qHTS for inhibitors of binding or entry into cells for Marburg Virus; Marburg virus pseudotyped entry inhibition, cell reporter; Potency, µM (series often up to 37.8 µM), for the others: at the highest dose activity change, negative = inhibition, actives largely listed as inhibitors; hit rate 1.8% among 300,000; calls by dose curve; tested in HEK293 cells; also: potency is read from the fitted curve at half-maximal effect; % is scaled to controls: 0 for no effect and ±100 for the full control effect
Cycloheximide cs = Cycloheximide Counterscreen for Small Molecule Inhibitors of Shiga Toxin | cell reporter, cycloheximide protein synthesis inhibition counterscreen | max response, % | hit rate 12% among 300,000 | AID 2314, 2010; in the data active = max response mostly above about 13%, no sharp cut-off; inactive = mostly below about 14%; also: read at 38.3 µM for the half of the compounds with a filed dose; 0% is about no effect
* = called active by the depositor; u = inconclusive; x = not tested or not shown; + = active, no number; [ ] = remark or other dose. Compounds with a hit are over-represented: about 19% of the library has one in this group of screens. Unless noted, calls follow the shape of the dose curve; as a rule, active = well fitted inhibition curve with a large enough effect; inconclusive = small, poorly fitted or top-dose-only effect, or another doubt; inactive = no such curve, though single readings can be large or run the other way.

SMILES	Pf growth 48h	Pf growth 96h	Shiga inhibitor	Lassa entry inh	MARV entry inh	Cycloheximide cs
Nc1cccc2c3c(oc12)CCCC3	54%	2%	11	x	x	9.4*
Cc1ccc(CNC(=O)CCC(=O)N2CC(C)Oc3ccccc32)cc1 (stereo not drawn)	4%	64%	2	x	x	-1
CC(C)Oc1ccc(CNC(=O)CCC(=O)N2CC(C)Sc3ccccc32)cc1 (stereo not drawn)	u	4%	23	x	x	-1
c1ccc(-c2nnc3sc(CN4CCc5ccccc54)cn23)cc1	10µM*	u	46*	-26%	u	24
CCOC(=O)C1C(=O)NC(N2CCCCC2)=NC1c1ccco1 (stereo not drawn)	14%	-26%	-18	30%	6%	-3
CCN1CCN(c2cc(C)c3cc(NC(=O)c4cc(OC)cc(OC)c4)ccc3n2)CC1	u	u	64*	u	u	18*
Cc1ccccc1-c1cc(C(=O)Nc2nc3c(s2)CCCC3)c2ccccc2n1	u	u	43	-3%	-22%	11
CCn1cc(C(=O)NCCCN(C)c2ccccc2)c(=O)c2cc(S(=O)(=O)N(C)C)ccc21	u	15µM*	-7	x	x	-2
Cc1ccc(C)c(S(=O)(=O)N2CCN(CC(=O)Nc3ccc4c(c3)OCCO4)CC2)c1	-21%	x	-22	-2%	7%	-3
Cc1ccc(C2CC(=O)c3cnc(N4CCc5ccccc5C4)nc3C2)cc1 (stereo not drawn)	u	u	17	3.7µM*	-1%	2
CNS(=O)(=O)c1cccc(C(=O)NCC2(N3CCOCC3)CCCCC2)c1	-14%	3%	10	0%	4%[46.1 µM]	-2
COc1ccccc1/C=C/CN1CCCC(CCC(=O)NCc2ccccc2F)C1 (stereo not drawn)	u	u	-17	u	6.3µM*	-1
C[C@H](NC(=O)c1nc[nH]c1C(=O)N[C@@H](Cc1ccccc1)C(=O)OC(C)(C)C)C(=O)OC(C)(C)C	7.4µM*	u	9	x	x	-4
O=C(N/N=C1\CCCc2ccccc21)c1ccc([N+](=O)[O-])cc1Cl	u	7%	67	-9%	16%	10
CCOC(=O)c1ccc(NC(=S)N(CCCN(CC)CC)Cc2ccco2)cc1	u	15µM*	-9	u	-53%	-4
COCCOC(=O)c1c(C)oc2ccc(OCc3ccccc3)cc12	-9%	-22%	-5	u	2%	-4
N#CCCN1CCN(C(=S)c2ccc(-c3cccc(Cl)c3)o2)CC1	-2%	x	103*	26%	-16%	45*
COc1ccc(C(=O)Nc2ccc(CN3CCS(=O)(=O)CC3)cc2)cc1	-9%	-11%	9	x	x	3
COc1cc(OC)cc(C(=O)NCCOc2ccccc2)c1	x	35%	77*	-14%	u	31*
CN1CCN(CCCNCc2cn(CCC#N)c3ccccc23)CC1	x	9%	2	9%[46.1 µM]	u	2
CC(N=C1NS(=O)(=O)c2ccccc21)C(=O)N1CCc2ccccc2C1 (stereo not drawn)	234%	51%	46*	u	u	19*
COc1ccc(S(=O)(=O)NC(C(C)C)C(C)C)cc1OC	1%	-20%	-2	6%	21%	-3
COc1ccccc1NC(=O)Nc1nc(CC(=O)NCc2c(F)cccc2F)cs1	u	-19%	x	u	u	x
CC1(C)Cn2c(nnc2-c2cccc(O)c2)S1	44%	12µM*	66*	34%[14.3 µM]	18%	24*
CN1CCN(C(=O)CCN2C(=O)/C(=C\c3ccc(Cl)cc3Cl)SC2=S)CC1	10µM*	3.3µM*	3	u	1%[46.1 µM]	20
SMILES	Pf growth 48h	Pf growth 96h	Shiga inhibitor	Lassa entry inh	MARV entry inh	Cycloheximide cs
Cc1cc(/C=c2/sc3nc4ccccc4n3c2=O)c(C)n1-c1ccccn1	59%	-9%	27	0.21µM*	u	67*
COc1ccccc1N1CCN(C(=O)C2CCN(C(=O)c3cccc(Cl)c3)CC2)CC1	u	8%	-7	9%[46.1 µM]	u	13
CC(=O)Nc1ccccc1C(=O)OCc1cccc(F)c1	41%	13%	42	15%	-7%[46.1 µM]	26*
COc1cc(NC(=O)CSc2nnc(NC(C)C)s2)cc(OC)c1OC	u	-27%	-7	0%[46.1 µM]	u	-2
COc1cc(C(=S)N2CCOCC2)ccc1OS(=O)(=O)c1ccc(Cl)cc1	-4%	10%	21	x	x	-3
O=C(NCC(c1ccco1)N1CCc2ccccc2C1)c1ccc(Cl)c([N+](=O)[O-])c1 (stereo not drawn)	u	1%	x	u	-4%	x
Cc1ccc(NC(=O)C2Cc3ccccc3O/C2=N\O)cc1C (stereo not drawn)	55%	84%	74*	17%[46.1 µM]	u	49*
O=C(CCc1nc(-c2ccccc2)no1)NCCc1ccccc1	21%	0%	-12	7%	u	12
N#CCSc1nnc(SCC#N)s1	0%	-28%	3	-9%	0%[46.1 µM]	-3
O=C(NC1CCCCC1)C(c1cccnc1)N(C(=O)CCl)c1ccc(F)cc1 (stereo not drawn)	u	-1%	5	u	u	7
O=C(NNC(=O)c1ccc(F)cc1F)c1ccc(-n2cnnn2)cc1	14%	22%	-10	18%[46.1 µM]	4%[46.1 µM]	-3
CCOCC(=O)Nc1nnc(SCCOC)s1	9%	u	19	4%	5%	1
CCN(CC)S(=O)(=O)c1csc(C(=O)Nc2ccccn2)c1	49%	86%	+	8%	17%	22*
O=C1CC(N2CCOCC2)C(=O)N1c1cccc(Cl)c1 (stereo not drawn)	33%	u	-6	-4%	32%	1
CCCN[C@@H]1C(=O)N2C(C(=O)OCCC)=C(C)CS[C@H]12	22%	u	-5	x	x	-1
CN(CC(=O)Nc1ccc(Cl)c(Cl)c1)C1CCCCC1	30%	-4%	-3	x	x	12
COc1cc(/C=C2/SC(=Nc3ccc(O)cc3)NC2=O)ccc1O	u	u	21	x	x	12
C/C=C\C(=O)Nc1cccc(C2=NOC3(C2)C[C@@H](C(N)=O)N(C(=O)c2ccc(Cl)cc2)C3)c1 (stereo partly drawn)	17%	-16%	-7	x	x	-2
Cc1ccc(-c2nc3c4ccccc4ccn3c2CN2CCCCC2)cc1	9.3µM*	-14%	59*	x	x	32*
Nn1c(SCc2ccccc2)nc2ccccc21	44%	83%	69*	x	u	69*
CCC(=O)N1N=C(c2ccc(Cl)cc2)CC1c1ccco1 (stereo not drawn)	2%	-3%	12	-28%	-6%[14.2 µM]	2
CCCC(=O)N1CCN(c2ccc(NC(=O)c3ccc([N+](=O)[O-])o3)cc2)CC1	17µM*	114%	-33	u	u	-18
Oc1c(CN2CCCCC2)cc(COCc2ccccc2)c2cccnc12	1.9µM*	2.1µM*	34	2.2µM*	u	17*
C=CCNC(=O)C(=O)N/N=C/c1ccco1	6%	u	-4	11%	-10%	-6
O=C(c1ccc(COc2ccccc2Cl)o1)N1CCN(Cc2ccc3c(c2)OCO3)CC1	u	-17%	-9	u	u	-1
